For 8 molecules, outcome, Potency and max activation results are on record in PubChem BioAssay (Tox21).

Test [1] deals with Progesterone receptor (Homo sapiens) (UniProt P06401). Nature of the test: qHTS assay to identify small molecule agonists of the progesterone receptor (PR) signaling pathway (AID 1346784; calls by dose curve; further: nearly all actives have a fitted effect of over 30% in size). A digest of the protocol: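 Beta-lactamase reporter read-out: after 16 hr compound treatment at 37C and a further 2 hr at room temperature with LiveBLAzer B/G FRET substrate, fluorescence was measured in PR-UAS-bla HEK 293T cells grown in 2% charcoal-stripped serum.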
Chain of Progesterone receptor (Homo sapiens) (P06401 whole entry, looked up): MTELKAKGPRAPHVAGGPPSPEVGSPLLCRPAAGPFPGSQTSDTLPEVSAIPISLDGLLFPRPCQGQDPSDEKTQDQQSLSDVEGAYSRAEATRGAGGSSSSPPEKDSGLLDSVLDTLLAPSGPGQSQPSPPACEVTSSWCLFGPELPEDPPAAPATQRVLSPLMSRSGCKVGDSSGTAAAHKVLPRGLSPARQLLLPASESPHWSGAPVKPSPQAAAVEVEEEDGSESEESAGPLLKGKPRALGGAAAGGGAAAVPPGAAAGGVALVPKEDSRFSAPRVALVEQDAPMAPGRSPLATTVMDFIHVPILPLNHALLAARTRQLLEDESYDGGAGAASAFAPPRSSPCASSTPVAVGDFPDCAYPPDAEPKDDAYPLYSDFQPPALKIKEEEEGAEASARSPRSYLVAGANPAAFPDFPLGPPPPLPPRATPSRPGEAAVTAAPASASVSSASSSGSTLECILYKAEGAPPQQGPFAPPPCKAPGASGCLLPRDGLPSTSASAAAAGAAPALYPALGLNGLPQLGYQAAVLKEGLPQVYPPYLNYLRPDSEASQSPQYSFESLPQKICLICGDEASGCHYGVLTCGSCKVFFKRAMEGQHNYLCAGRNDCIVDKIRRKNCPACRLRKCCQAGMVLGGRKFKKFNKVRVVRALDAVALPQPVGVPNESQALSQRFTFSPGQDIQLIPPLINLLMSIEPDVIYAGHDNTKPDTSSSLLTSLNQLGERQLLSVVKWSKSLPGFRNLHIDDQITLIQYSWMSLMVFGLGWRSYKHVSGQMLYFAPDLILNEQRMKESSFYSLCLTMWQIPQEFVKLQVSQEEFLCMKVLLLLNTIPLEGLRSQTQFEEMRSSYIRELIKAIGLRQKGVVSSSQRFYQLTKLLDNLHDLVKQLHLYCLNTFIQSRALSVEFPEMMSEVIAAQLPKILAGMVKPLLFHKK
(qHTS replaces the single test concentration by a dilution series.)

Test [2] in a line: qHTS assay to identify small molecule antagonists of the progesterone receptor (PR) signaling pathway - cell viability counter screen (AID 1346798). Further: nearly all actives have a fitted effect of over 50% in size. Further: potency means the concentration at half of the fitted maximal effect. In a few lines:
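HEK293T PR-UAS-bla, 2% charcoal-stripped FBS; 4 hr pre-plate; cpd + R5020, 16 h 37C; LiveBLAzer read first; then CellTiter-Glo 30 min RT, luminescence.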

Test [3] is described as follows: qHTS assay to identify small molecule agonists of the progesterone receptor (PR) signaling pathway - cell viability counter screen (AID 1346799; calls by dose curve; further: nearly all actives have a fitted effect of over 45% in size; further: potency means the concentration at half of the fitted maximal effect). In a few lines:
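Luminescence from CellTiter-Glo, added after the beta-lactamase FRET read in the same wells, gave cytotoxicity in PR-UAS-bla HEK293T cells treated with compounds for 16 hr at 37C.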

The nature of test [4]: qHTS assay to identify small molecule antagonists of the TGF-beta/Smad signaling pathway - cell viability counter screen (AID 1346824). Further: nearly all actives have a fitted effect of over 50% in size. In a few lines:
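SBE-bla HEK 293T cells were plated overnight at 37 C, then given compounds in DMSO plus TGF-beta1 (added as 0.25 ng/mL solution) for 5 hr. After the bla read, CellTiter-Glo was added to the same wells and luminescence read after 30 min at room temperature.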

The nature of test [5]: qHTS assay to identify small molecule agonists of the TGF-beta/Smad signaling pathway - cell viability counter screen (AID 1346829). Further: top concentration of the series differs between compounds; nearly all actives have a fitted effect of over 45% in size. A digest of the protocol: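 Tox21 qHTS format: SBE-bla HEK 293T cells treated with DMSO-dissolved compounds for 5 hr; CellTiter-Glo luminescence after 30 min at room temperature.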
The nature of test [6]: qHTS assay to identify small molecule agonists of the TGF-beta/Smad signaling pathway (AID 1346859; active means well fitted activation curve with a large enough effect in the signal ratio in the repeat runs, not every such curve was filed as active; the % refers to the signal ratio; further: series mostly up to about 77 µM). In a few lines:
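SBE-bla HEK 293T, 4,000 cells/well, plated o/n; cpd in DMSO, 5 hr, 37 C/5% CO2; B/G FRET substrate 2 hr RT; ex 405, em 460/530 nm.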

Test [7] concerns the target Thyrotropin-releasing hormone receptor (Homo sapiens) (UniProt P34981). Nature of the test: qHTS assay to identify small molecule antagonists of the thyrotropin-releasing hormone receptor (TRHR) signaling pathway (AID 1346877; active means well fitted inhibition curve with a large enough effect in the repeat runs, not every such curve was filed as active; further: series mostly up to about 51 µM). A digest of the protocol:
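Human TRHR in HEK293 cells; inhibition of the intracellular calcium rise triggered by 1 nM TRH was followed by fluorescence over 3 min. Compounds were run at 15 concentrations, three replicates each.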

Test [8] in a line: Human pregnane X receptor (PXR) small molecule agonists, qHTS cell viability counter screen (AID 1346977). Further: nearly all actives have a fitted effect of over 50% in size. A digest of the protocol:
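PXR-Luc HepG2, 2,000 cells/well, 5% charcoal-stripped FBS; 5hr settle; cpd 24hr, 37C/5% CO2; CellTiter-Fluor at 23hr, read 1hr later (fluorescence).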

A short description of test [9]: Caspase-3/7 induction in HepG2 cells by small molecules, qHTS assay (AID 1346978). Further: nearly all actives have a fitted effect of over 15% in size. A digest of the protocol:
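Wild-type HepG2 cells (2,000/well) were settled 5 h at 37 C, 5% CO2, then exposed to compounds in DMSO for 17 h. Caspase-3/7 activity was read by luminescence 30 min after adding Caspase-Glo 3/7 reagent at room temperature.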

Test [10] can be described thus: Caspase-3/7 induction in CHO-K1 cells by small molecules, qHTS assay (AID 1346980). Further: nearly all actives have a fitted effect of over 15% in size. A digest of the protocol:
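Wild-type cells were seeded at 1,500 per well and settled 5 hr at 37 C, 5% CO2, then exposed to DMSO-dissolved compounds for 17 hr. Caspase-Glo 3/7 reagent was added, and luminescence was read after 30min at room temperature.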

Test [11] can be described thus: Caspase-3/7 induction in HepG2 cells by small molecules, qHTS cell viability counter screen (AID 1346981). Further: series mostly up to about 92 µM; nearly all actives have a fitted effect of over 30% in size. A digest of the protocol: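 The parent HepG2 line is plated at 2,000 cells per well and rested 5 hr before compound pinning from DMSO stocks. Following a 16-hr treatment at 37 C, a fluorogenic live-cell substrate (CellTiter-Fluor) reports viability after 1 hr.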

The target in test [12] is Cytochrome P450 2D6 (Homo sapiens) (UniProt P10635). Nature of the test: Cytochrome P450 Family 2 Subfamily D Member 6 (CYP2D6) small molecule antagonists: luciferase reporter qHTS assay (AID 1671196). Further: nearly all actives have a fitted effect of over 50% in size. Further: potency means the concentration at half of the fitted maximal effect. A digest of the protocol: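 Quantitative HTS of Tox21 chemicals against CYP2D6 using a luminescent proluciferin substrate. After NADPH addition, 1 h room-temperature reaction; luminescence recorded 20 min post detection reagent.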
Chain of Cytochrome P450 2D6 (Homo sapiens) (P10635 whole entry, looked up): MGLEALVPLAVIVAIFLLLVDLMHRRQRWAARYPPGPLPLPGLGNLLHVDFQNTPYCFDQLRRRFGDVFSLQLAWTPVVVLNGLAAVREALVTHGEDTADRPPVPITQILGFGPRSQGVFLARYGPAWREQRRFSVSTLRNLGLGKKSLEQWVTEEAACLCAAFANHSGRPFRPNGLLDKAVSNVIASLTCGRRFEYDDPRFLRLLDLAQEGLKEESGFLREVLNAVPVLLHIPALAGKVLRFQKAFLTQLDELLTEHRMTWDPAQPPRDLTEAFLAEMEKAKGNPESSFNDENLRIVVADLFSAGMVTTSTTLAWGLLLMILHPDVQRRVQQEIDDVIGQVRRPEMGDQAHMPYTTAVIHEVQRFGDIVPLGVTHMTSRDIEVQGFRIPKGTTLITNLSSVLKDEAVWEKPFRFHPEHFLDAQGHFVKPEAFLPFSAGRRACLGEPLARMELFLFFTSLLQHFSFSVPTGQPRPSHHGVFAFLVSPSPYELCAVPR
A general note: Reporter assays use an easily measured gene product as a stand-in for the process of interest.

Test [13] deals with Thyrotropin-releasing hormone receptor (Homo sapiens) (UniProt P34981). Nature of the test: qHTS assay to identify small molecule agonists of the thyrotropin-releasing hormone receptor (TRHR) signaling pathway (AID 1346891; calls by dose curve; further: series mostly up to about 58 µM). A digest of the protocol: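 Intracellular calcium rise, read as fluorescence every second for 3 min, served as the agonist signal in dye-loaded HEK293 cells expressing TRHR; each compound ran at 15 concentrations in triplicate.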
Chain of Thyrotropin-releasing hormone receptor (Homo sapiens) (P34981 whole entry, looked up): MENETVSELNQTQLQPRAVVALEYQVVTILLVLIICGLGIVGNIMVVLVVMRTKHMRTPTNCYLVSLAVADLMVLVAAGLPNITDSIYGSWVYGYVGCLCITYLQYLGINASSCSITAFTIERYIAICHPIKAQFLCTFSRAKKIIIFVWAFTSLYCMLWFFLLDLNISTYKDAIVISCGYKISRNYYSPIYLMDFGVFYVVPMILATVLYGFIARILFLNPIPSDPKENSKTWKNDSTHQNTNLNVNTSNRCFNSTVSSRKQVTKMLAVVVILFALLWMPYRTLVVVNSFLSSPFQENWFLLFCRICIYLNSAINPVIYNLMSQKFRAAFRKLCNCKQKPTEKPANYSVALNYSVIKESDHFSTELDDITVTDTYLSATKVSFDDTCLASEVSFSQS

Test [14] addresses Nuclear receptor subfamily 1 group I member 2 (Homo sapiens) (UniProt O75469). Nature of the test: Human pregnane X receptor (PXR) small molecule agonists, qHTS assay (AID 1346982). Further: nearly all actives have a fitted effect of over 35% in size. Further: potency means the concentration at half of the fitted maximal effect. A digest of the protocol:
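After plating in 5% charcoal-stripped FBS and a 5 hr rest, PXR-Luc HepG2 cells received compounds in DMSO. Following 24 hr at 37 C, ONE-Glo was added and light output read.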

For test [15] the target is unchanged. Nature of the test: CYP3A4 induction through human pregnane X receptor (PXR) by small molecules, qHTS assay (AID 1346984). Further: nearly all actives have a fitted effect of over 40% in size. In a few lines: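 Human PXR activation is tracked via CYP3A4 promoter-luciferase in DPX-2 (HepG2) cells. Compounds treat cells for 24hr at 37C, and luminescence is read after One-Glo.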
Test [16] shares this target. Nature of the test: Human pregnane X receptor (PXR) activation by small molecules, qHTS assay (AID 1346985). Further: nearly all actives have a fitted effect of over 40% in size. A digest of the protocol: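 DPX-2 cells (HepG2 co-transfected with a PXR response element and a CYP3A4-promoter luciferase construct) were seeded at 2,000 per well, rested 5 hr at 37C, then exposed to DMSO-dissolved compounds for 24 hr. Activation was read as luciferase luminescence.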

Test [17] in a line: Caspase-3/7 induction in CHO-K1 cells by small molecules, qHTS cell viability counter screen (AID 1346979). Further: nearly all actives have a fitted effect of over 35% in size. In a few lines:
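Cells (CHO-K1, wild type) are plated at 1,500 per well and incubated 5hr. Test compounds in DMSO are then pinned in, followed by 16hr at 37C and 5% CO2. Viability is read by CellTiter-Fluor fluorescence after 1hr.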

In test [18] the target is Cytochrome P450 2C19 (Homo sapiens) (UniProt P33261). Nature of the test: Cytochrome P450 Family 2 Subfamily C Member 19 (CYP2C19) small molecule antagonists: luciferase reporter qHTS assay (AID 1671197). Further: nearly all actives have a fitted effect of over 65% in size. Further: potency means the concentration at half of the fitted maximal effect. In a few lines:
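Relative luminescence units recorded 20 min after the detection reagent stopped a 1 h, 37C CYP2C19 reaction on proluciferin substrate, which was started by NADPH regeneration following 10 min room-temperature compound preincubation; ketoconazole positive control.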

For test [19], the target named is Progesterone receptor (Homo sapiens) (UniProt P06401). Nature of the test: qHTS assay to identify small molecule antagonists of the progesterone receptor (PR) signaling pathway (AID 1346795; active means well fitted inhibition curve with a large enough effect in the signal ratio in the repeat runs, not every such curve was filed as active; the % refers to the signal ratio). In a few lines:
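Read-out is fluorescence from the LiveBLAzer B/G FRET substrate, cleaved by a UAS-controlled beta-lactamase in PR-UAS-bla HEK293T cells after 16 hr exposure to compound plus 1 nM promegestone (final), followed by 2 hr at room temperature.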

In test [20] the target is Nuclear receptor subfamily 1 group I member 2 (Rattus norvegicus) (UniProt Q9R1A7). Nature of the test: Rat pregnane X receptor (rPXR) activation by small molecules, qHTS assay (AID 1346983). Further: nearly all actives have a fitted effect of over 20% in size. The following applies: rPXR luciferase reporter cells, One-Glo luminescence, 24 h; max activation: stronger effect = higher value. A digest of the protocol: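 Cell-based rPXR luciferase reporter assay, 2,000 cells per well, rested 5hr at 37 C before compound addition in DMSO, then 24 hr at 37 C. One-Glo reagent was added and luminescence read after 30 min at room temperature.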
Chain of Nuclear receptor subfamily 1 group I member 2 (Rattus norvegicus) (Q9R1A7 whole entry, looked up): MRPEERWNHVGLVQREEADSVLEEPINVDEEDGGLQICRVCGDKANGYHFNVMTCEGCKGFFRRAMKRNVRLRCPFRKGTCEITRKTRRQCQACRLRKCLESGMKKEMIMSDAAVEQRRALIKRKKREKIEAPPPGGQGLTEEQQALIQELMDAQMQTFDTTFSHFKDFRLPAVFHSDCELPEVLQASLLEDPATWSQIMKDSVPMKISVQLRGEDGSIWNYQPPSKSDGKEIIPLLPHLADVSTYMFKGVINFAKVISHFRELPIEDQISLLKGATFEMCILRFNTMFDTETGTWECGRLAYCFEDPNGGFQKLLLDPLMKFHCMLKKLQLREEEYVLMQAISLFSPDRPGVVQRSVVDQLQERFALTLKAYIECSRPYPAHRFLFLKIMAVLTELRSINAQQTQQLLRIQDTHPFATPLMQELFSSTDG

A number with no mark means an inactive call. Inconclusive results are not listed. Active and inactive are the calls of the source. Unless noted, the call rests on the fitted dose curve; in most records, active means well fitted curve in the direction sought with a large enough effect in the repeat runs; inconclusive means weak or mixed curves; inactive means no such curve, though single readings can be large; an effect the other way counts as inactive or inconclusive.
On the % scale 0 is the no-effect control and ±100 the full control effect.

Chain of Cytochrome P450 2C19 (Homo sapiens) (P33261 whole entry, looked up): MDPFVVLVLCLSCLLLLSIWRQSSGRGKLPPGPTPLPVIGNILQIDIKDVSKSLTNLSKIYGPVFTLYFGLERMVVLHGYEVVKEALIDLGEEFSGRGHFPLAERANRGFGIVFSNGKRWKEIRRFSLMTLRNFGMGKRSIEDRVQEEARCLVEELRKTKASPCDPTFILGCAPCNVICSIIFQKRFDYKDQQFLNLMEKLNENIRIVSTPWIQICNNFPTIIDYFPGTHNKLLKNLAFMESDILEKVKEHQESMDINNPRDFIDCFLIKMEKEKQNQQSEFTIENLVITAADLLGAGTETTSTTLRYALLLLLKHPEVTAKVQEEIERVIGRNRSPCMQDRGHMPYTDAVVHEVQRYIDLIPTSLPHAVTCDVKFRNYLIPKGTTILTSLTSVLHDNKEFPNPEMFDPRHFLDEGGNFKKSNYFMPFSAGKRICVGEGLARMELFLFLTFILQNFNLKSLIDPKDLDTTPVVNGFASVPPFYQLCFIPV
Chain of Nuclear receptor subfamily 1 group I member 2 (Homo sapiens) (O75469 whole entry, looked up): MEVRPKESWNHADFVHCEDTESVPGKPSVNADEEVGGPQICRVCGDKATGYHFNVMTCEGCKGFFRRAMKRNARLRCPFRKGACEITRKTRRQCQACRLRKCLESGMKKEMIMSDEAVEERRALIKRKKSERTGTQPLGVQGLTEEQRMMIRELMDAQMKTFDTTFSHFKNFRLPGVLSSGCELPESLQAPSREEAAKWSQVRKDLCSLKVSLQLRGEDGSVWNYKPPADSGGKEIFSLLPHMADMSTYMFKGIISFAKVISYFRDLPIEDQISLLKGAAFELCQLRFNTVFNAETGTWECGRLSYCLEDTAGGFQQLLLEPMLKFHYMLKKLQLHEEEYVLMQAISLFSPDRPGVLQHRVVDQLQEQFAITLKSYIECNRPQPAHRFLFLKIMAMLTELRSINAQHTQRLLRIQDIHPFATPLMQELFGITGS

For the molecule `NCCCOCCOCCOCCCN`, the molecule was classed as inactive in test [1], in test [6], in test [7] and in test [9]. The Potency in test [2] was 9.69 µM (active); in [3] it was 8.63 µM (active); in test [12] it was 20 µM (active). Also, the Potency entry in test [4], in test [5], in test [8], in test [10] and in [11] was “inactive” each time.
Turning to `c1ccc(-c2nc[nH]c2-c2ccccc2)cc1`, the molecule was called inactive in test [1], in test [6], in [7] and in test [9]. The Potency result in test [2], in test [3], in test [5], in test [13], in test [10] and in [11] was “inactive” in each case. For the same molecule, the Potency entry in test [14], in test [15] and in test [16] was “inactive” each time.
For `CC(C)=CCCC(C)CC=O` (centres undefined), the call in test [1], in [6] and in [9] was inactive. Besides, the Potency result in test [2], in test [3], in test [5], in [8], in test [17] and in test [10] was “inactive” in each case. In addition, the Potency result in test [11] is “inactive”.
`CCCc1ccccc1`: the call in test [1], in test [6] and in [7] was inactive. The Potency entry in [2], in test [3], in [5], in test [13], in test [8] and in [17] was “inactive” throughout. The Potency entry in test [10], in [11], in [14], in [12] and in [18] was “inactive” throughout.
In the case of `Cc1cc(O)ccc1N`, the call in test [1], in [6], in test [7] and in test [9] was inactive. For the same molecule, the Potency result in test [3], in [4], in [5] and in test [13] was “inactive” each time. The Potency in test [14] is 61.4 µM (active); in test [12], 20.1 µM (active); in [18], 17.9 µM (active).
With `O=C(O)Cc1sc(-c2ccccc2)nc1-c1ccc(Cl)cc1`, the outcome in test [1], in test [7] and in test [9] was inactive. For the same molecule, the Potency result in test [19], in test [4], in test [5], in test [13], in test [8] and in test [17] was “inactive” each time. Besides, the Potency entry in test [10], in test [11], in [14], in test [15], in test [16] and in test [12] was “inactive” each time. Besides, the Potency entry in test [18] was “inactive”. Also, the max activation in test [20] was 0.948%.
In the case of `O=c1[nH]cnc2ccccc12`, the call in test [1], in [6] and in test [9] was inactive. For the same molecule, the Potency entry in test [2], in test [3], in test [4], in test [5], in test [8] and in test [10] was “inactive” in each case. Further, the Potency entry in test [11] and in [12] was “inactive” in each case. In test [14], the Potency is 0.398 µM (active).
`CCCCCCCC/C=C\CCCCCCCC(N)=O`: the molecule was classed as inactive in [1], in test [6], in test [7] and in test [9]. Also, the Potency entry in [3], in test [4], in test [5], in test [13], in test [8] and in [17] was “inactive” throughout. Also, the Potency result in test [10], in [11] and in test [18] was “inactive” in each case. The Potency in test [14] was 15.3 µM (active); in [12], 50.2 µM (active).
